# Only some compounds are listed: those with a hit (about 19% of all), similar ones and a draw of the others.
# RORgamma inh – blocks mouse ROR gamma transcriptional activity. P51450. 310,000 tested, 5.4% active. Potency, µM (top dose mostly 53.6 µM), without a hit: top-dose activity change, negative = inhibition, usual class: inhibitors. Drosophila S2 Gal4-RORgamma UAS-luciferase reporter, 20 h; further: nearly all actives have a fitted effect of over 60% in size
# Target sequence (P51450 whole entry, looked up, the tested form may be a part): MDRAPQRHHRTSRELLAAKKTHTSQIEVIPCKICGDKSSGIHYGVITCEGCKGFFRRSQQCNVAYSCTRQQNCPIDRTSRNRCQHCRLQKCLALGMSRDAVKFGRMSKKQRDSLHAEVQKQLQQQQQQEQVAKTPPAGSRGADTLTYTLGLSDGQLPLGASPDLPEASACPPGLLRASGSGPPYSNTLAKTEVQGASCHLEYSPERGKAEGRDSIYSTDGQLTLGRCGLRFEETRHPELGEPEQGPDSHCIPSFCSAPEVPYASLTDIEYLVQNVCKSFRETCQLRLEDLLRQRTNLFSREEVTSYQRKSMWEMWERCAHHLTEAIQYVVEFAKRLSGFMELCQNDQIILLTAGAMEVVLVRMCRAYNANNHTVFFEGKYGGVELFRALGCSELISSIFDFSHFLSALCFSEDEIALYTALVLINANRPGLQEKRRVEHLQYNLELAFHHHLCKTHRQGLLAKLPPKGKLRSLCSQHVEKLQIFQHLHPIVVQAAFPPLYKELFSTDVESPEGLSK
#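 Drosophila Schneider cells stably carrying a metallothionein-driven Gal4 DBD–ROR gamma fusion and a UAS-Photinus luciferase reporter were exposed to compound for 1 hr, then induced with copper sulfate (700 uM final) for 20 hr at ambient temperature before luminescence reading.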
# Gal4-VP16 FLuc – counter-screen for ROR gamma inhibitors: Gal4-VP16 reporter | Drosophila S2 Gal4-VP16 UAS-luciferase, luminescence, 20 h | Potency, µM (titrated, usually from 53.6 µM), for the others: at the highest dose activity, negative = inhibition, most hits filed as inhibitors | 310,000 tested, 3.5% active | AID 2546;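 further: Gal4-VP16 expression switched on by copper sulfate through the metallothionein promoter; nearly all actives have a fitted effect of over 50% in size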
# DT40 TDP1 no CPT – qHTS for Inhibitors of human tyrosyl-DNA phosphodiesterase 1 (TDP1): qHTS in cells in absence of CPT | DT40 Tdp1-/- hTDP1 cells, no CPT, ATP luminescence, 48 h | Potency, µM (highest dose often 46.2 µM), without a hit: at the top dose activity change, negative = growth inhibition, most hits filed as inhibitors | 420,000 tested, 15% active; further: nearly all actives have a fitted effect of over 55% in size
#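 Seeded 400 DT40-hTDP1 cells/well (vehicle DMSO, no 20 nM CPT); pinned compounds; ≥48 hr at 37 °C; CellTiter-Glo luminescence as viability measure.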
# TDP1 block – blocks human tyrosyl-DNA phosphodiesterase 1. recombinant TDP1, AlphaScreen DNA substrate cleavage. Potency, µM (highest dose often 130 µM), for inactives: at the top dose activity change, negative = inhibition, actives largely listed as inhibitors. 350,000 tested, 0.28% active. AID 485290. Q9NUW8; further: nearly all actives have a fitted effect of over 40% in size
#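 Recombinant E. coli-expressed Tdp1 (1 nM) preincubated with compound 15 min at RT, then 5'-biotin/3'-phosphotyrosine-FITC DNA substrate (15 nM) added for 5 min. AlphaScreen beads (10 ug/ml) added, 10 min RT; tyrosine-FITC cleavage read as signal loss.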
# DT40 TDP1 CPT – DT40-hTDP1 cell growth loss with CPT | AID 686979 | Potency, µM (titrated, usually from 46.2 µM), inactives show top-dose activity change, negative = growth inhibition, usual class: inhibitors | chicken DT40 Tdp1-/-;hTDP1 cells + 20 nM CPT, ATP luminescence, 48 h | 420,000 tested, 12% active; further: nearly all actives have a fitted effect of over 55% in size
#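 Chicken DT40 Tdp1-/- cells complemented with human TDP1, 400 cells/well, exposed to compounds plus 20 nM camptothecin for at least 48 h at 37 C; viability read as ATP content by CellTiter-Glo luminescence.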
# * hit, by the source's call; ? = inconclusive; · = no result shown; [ ] = remark or other dose. The call rests on the fitted dose curve; in most records, active means well fitted curve in the direction sought with a large enough effect; inconclusive means small, poorly fitted or top-dose-only effect, or another doubt; inactive means no such curve, though single readings can be large; an effect the other way counts as inactive or inconclusive. On the % scale 0 is the no-effect control and ±100 the full control effect; potency means the concentration at half of the fitted maximal effect.
SMILES,RORgamma inh,Gal4-VP16 FLuc,DT40 TDP1 no CPT,TDP1 block,DT40 TDP1 CPT
CCCc1c(C(=O)N/N=C(\C)c2ccc(O)cc2)nnn1-c1nonc1N,-10%,4%,0%,9%,-20%
COc1cccc(CN2CCN(C(=O)c3cc(-c4ccncc4)nc4ccc(C)cc34)CC2)c1,·,·,16µM*,·,23µM*
CCN(CC)c1ncnc2c1ncn2Cc1c(Cl)cccc1Cl,?,4%,?,-1%,?
CCCN1CCN(CCCNC(=O)c2cc3c(=O)[nH]c4ccc(C)cc4c3s2)CC1,?,?,16µM*,1%,?
FC(F)(F)c1ccc(C2=Nc3ccccc3NC(c3cccs3)=N2)cc1,·,·,?,7%,-16%
CNC(=S)Nc1ccc(-c2nc3ccc(C)cc3s2)cc1,0.56µM*,7.1µM*,?,5%,2%
COc1ccc(OC)c(S(=O)(=O)NCc2ccc3c(c2)CCN3C(=O)c2cccc(C)c2)c1,·,·,2.6µM*,8%,2.6µM*
CCc1nc2sc(C(C)=O)c(N)c2c2c1CCCC2,-13%,3%,15µM*,3%,?
Cc1cccc(N2C(=O)CN=C2Nc2nc(C)cc(C)n2)c1,-16%,-3%,-7%,2%,-16%
CCOc1ccccc1NC(=O)CCCc1nc(-c2ccccc2Cl)no1,·,·,?,-1%,13µM*
Cc1ccc(-c2nnn(CC(=O)N(c3ccccc3)C(C(=O)NCC3CCCO3)c3ccc(F)cc3)n2)o1 (centres undefined),-7%,-9%[10 µM],6%,0%,-10%
O=S(=O)(c1ccc2c(c1)OCCO2)N1CCN(S(=O)(=O)c2ccc3c(c2)OCCO3)CC1,·,·,·,0%,·
Cc1cc(C)nc(SCCC(=O)Nc2ccccc2Cl)n1,-29%,10%,-8%,0%,3%
CCOc1ccc(NC(=O)CSc2nc3ccsc3c(=O)n2C(C)CC)cc1 (centres undefined),·,·,10µM*,4%,?
CC(C)Cn1[nH]c2c3c(ccc2c1=O)C(=O)c1ccccc1C3=O,?,-8%,16µM*,8%,23µM*
Oc1ccc(F)c(CN2CCN(c3ncc(Cc4ccccc4)cn3)CC2)c1,·,·,26µM*,·,?
Cc1ccc(-c2nc3cc(NC(=O)c4cc5ccccc5o4)ccc3o2)cc1,·,·,?,-5%[12.3 µM],-20%
Cc1nc2sc(-c3ccccc3)nn2c(=O)c1Br,-9%,-6%,?,3%,23µM*
O=C(NCc1csc(-c2cccs2)n1)Nc1cccc(Cl)c1,-10%,-6%,7%,-2%,5%
COc1cc(OC)cc(-c2sc3ccc(OC)cc3c2-c2ccc(O)cc2)c1,·,·,?,0%,?
O=C(CCC(=O)N1CCN(c2ccc(O)cc2)CC1)c1cccs1,16%,?,23µM*,4%,?
CCOC(=O)C1CCN(c2cc3c(cc2NC(=O)c2ccccc2)n(C)c(=O)n3C)CC1,-31%,-1%,8.2µM*,4%,21µM*
CCOc1ccc(-c2n[nH]c3c2C(c2cccs2)N(c2ccc(Br)cc2)C3=O)cc1 (centres undefined),·,·,?,2%,?
C=CCNC(=S)N1CCN(c2ccccc2Cl)CC1,-24%,8%,?,·,?
COC(=O)C1=C(C(=O)OC)[C@@H]2N(C)c3ccccc3[C@@]23C[C@@H](C(=O)OC)N(C(=O)c2cccs2)C3=N1,19%,-11%,?,12%[12.3 µM],?
CCn1c(=O)cc(OCC(=O)N2CCN(c3ccc(OC)cc3)CC2)c2ccccc21,·,·,-92%,3%,21µM*
CCC(=O)N1CCC1(C)C(=O)Nc1cccc(OC)c1OC (centres undefined),·,·,-9%,·,-1%
CCc1ccc(CNC(=O)c2c(C)oc3ncn(CC(C)C)c(=O)c23)cc1,·,·,16µM*,-5%,?
